Shown is part of a subset that was picked to be rich in hits.
DT40 TDP1 no CPT = qHTS for Inhibitors of human tyrosyl-DNA phosphodiesterase 1 (TDP1): qHTS in cells in absence of CPT; Potency, µM (doses to about 46.2 µM), for the others: at the top dose activity change, negative = growth inhibition, actives largely listed as inhibitors; actives 15% (n = 420,000); DT40 Tdp1-/- hTDP1 cells, no CPT, ATP luminescence, 48 h; further: potency means the concentration at half of the fitted maximal effect; nearly all actives have a fitted effect of over 55% in size
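Chicken DT40 Tdp1-/- cells stably complemented with human TDP1 were seeded at 400 cells/well with DMSO in place of 20 nM camptothecin. After compound pinning, cells grew at least 48 hr at 37 °C; viability read by CellTiter-Glo luminescence.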
HT1080 IDH1KD tx = qHTS for induction of synthetic lethality in tumor cells producing 2HG: qHTS for the HT-1080-IDH1KD cell line. HT-1080 IDH1 knockdown viability, ATP luminescence, 48 h. Potency, µM (doses to about 46.1 µM), inactives show top-dose activity, negative = toxicity, hits mostly cytotoxic. actives 2% (n = 360,000). AID 686971, 2013;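 further: potency means the concentration at half of the fitted maximal effect; 0% = DMSO wells and -100% = cell-free medium wells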
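Luminescent ATP read-out (CellTiter-Glo, 10 min at room temperature) after 48 h compound exposure at 37 °C gave viability of IDH1-knockdown HT-1080 cells. Activity was normalised to DMSO and cell-free wells, then fitted as concentration-response curves.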
12-LOX inh = Primary qHTS assay for inhibitors of human arachidonate 12S-lipoxygenase (ALOX12): Round 2. purified 12hLO, xylenol orange hydroperoxide absorbance. Potency, µM (series often up to 108 µM), inactives show at the highest dose activity change, negative = inhibition, hits mostly inhibitors. actives 1.1% (n = 580,000); further: potency means the concentration at half of the fitted maximal effect
Target sequence (P18054 whole entry, looked up): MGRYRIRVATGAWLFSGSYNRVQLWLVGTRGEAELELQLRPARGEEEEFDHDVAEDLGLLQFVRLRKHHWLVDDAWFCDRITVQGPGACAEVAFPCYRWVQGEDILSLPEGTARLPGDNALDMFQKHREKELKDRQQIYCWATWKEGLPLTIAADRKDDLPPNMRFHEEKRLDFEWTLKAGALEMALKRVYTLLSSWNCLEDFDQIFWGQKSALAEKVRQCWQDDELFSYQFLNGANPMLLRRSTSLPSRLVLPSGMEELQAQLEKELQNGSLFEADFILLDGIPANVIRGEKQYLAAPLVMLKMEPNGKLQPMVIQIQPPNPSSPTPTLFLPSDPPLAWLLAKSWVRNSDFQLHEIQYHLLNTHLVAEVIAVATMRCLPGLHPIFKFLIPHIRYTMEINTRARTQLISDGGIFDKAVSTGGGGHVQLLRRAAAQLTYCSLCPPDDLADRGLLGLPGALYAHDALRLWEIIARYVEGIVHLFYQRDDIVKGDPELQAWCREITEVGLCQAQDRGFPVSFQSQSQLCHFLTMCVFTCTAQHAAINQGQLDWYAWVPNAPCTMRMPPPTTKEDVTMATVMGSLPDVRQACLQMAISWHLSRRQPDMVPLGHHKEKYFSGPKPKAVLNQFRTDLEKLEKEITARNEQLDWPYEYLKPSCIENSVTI
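Hydroperoxide product was detected by ferrous iron/xylenol orange as the 573 to 405 nm absorbance ratio. Arachidonic acid at 40 uM (final) was turned over for 30 min at room temperature by 150 nM human 12hLO, pH 7.0 Hepes buffer, after 15 min compound preincubation.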
IL1B secr inh = qHTS for Inhibitors of Inflammasome Signaling: IL-1-beta AlphaLISA Primary Screen. THP-1 LPS/ATP IL-1B secretion, AlphaLISA, 16 h; active compounds read low. activity change, % at 57.5 µM. actives 4.7% (n = 360,000). AID 743279, 2014; in the data active means activity change below about -50%; inconclusive means mostly about -30% to -49%
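Secreted IL-1B measured by AlphaLISA bead assay after 16 h compound exposure of THP-1 cells; compounds (final up to 57.5 uM) added 1 h before LPS (250 ng/mL) and ATP (1.25 mM) stimulation; lower signal means less secretion.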
TDP1 cell CPT = qHTS for Inhibitors of human tyrosyl-DNA phosphodiesterase 1 (TDP1): qHTS in cells in presence of CPT; chicken DT40 Tdp1-/-;hTDP1 cells + 20 nM CPT, ATP luminescence, 48 h; Potency, µM (top dose mostly 46.2 µM), for the others: top-dose activity change, negative = growth inhibition, actives largely listed as inhibitors; actives 12% (n = 420,000); AID 686979, 2013; further: potency means the concentration at half of the fitted maximal effect; nearly all actives have a fitted effect of over 55% in size
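Cell growth measured by CellTiter-Glo luminescence after a minimum 48 h, 37 C compound exposure with 20 nM CPT in Tdp1-knockout DT40 cells stably expressing hTDP1, seeded 400/well; qHTS titration format.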
HT1080-NT tox = qHTS for induction of synthetic lethality in tumor cells producing 2HG: qHTS for the HT-1080-NT fibrosarcoma cell line; HT-1080-NT fibrosarcoma viability, CellTiter-Glo ATP luminescence, 48 h; Potency, µM (titrated, usually from 46.1 µM), for the others: at the top dose activity, negative = less viability, actives largely listed as cytotoxic; actives 1.6% (n = 360,000); AID 686970, 2013;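 further: NT is the 2HG producing partner of a matched IDH1 knockdown line; potency means the concentration at half of the fitted maximal effect; 0% = DMSO-treated cells and -100% = media-only wells without cells; nearly all actives have a fitted effect of over 55% in size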
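Toxicity toward the 2HG-producing NT line was scored as %Activity, normalised to DMSO and no-cell wells, from CellTiter-Glo luminescence after 48 hours' treatment.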
* marks the source's active call; other numbers are inactive results; i = inactive; ? = inconclusive; / = no result given; ! = not active in a repeat; [ ] = another dose, or the depositor's remark. Unless noted, the call rests on the fitted dose curve; in most records, active means well fitted curve in the direction sought with a large enough effect; inconclusive means small, poorly fitted or top-dose-only effect, or another doubt; inactive means no such curve, though single readings can be large; an effect the other way counts as inactive or inconclusive. Unless noted, on the % scale 0 is the no-effect control and ±100 the full control effect.

SMILES	DT40 TDP1 no CPT	HT1080 IDH1KD tx	12-LOX inh	IL1B secr inh	TDP1 cell CPT	HT1080-NT tox
Cc1c(NS(=O)(=O)c2ccccc2)ccc([N+](=O)[O-])c1Cl	16µM*	?	-12%	-23	?	2.9µM*
COc1cc(OC)c2c(C)c(CC(=O)N3CCN(CCc4ccccn4)CC3)c(=O)oc2c1	/	/	-4%	/	/	/
Cc1ccc(Nc2nnc(-c3ccc(C)c(S(=O)(=O)NCc4nc5ccccc5[nH]4)c3)c3ccccc23)cc1	?	/	-8%	/	?	/
COCCN1C[C@H]2CN(Cc3ccccn3)CCN2C1=O	/	/	72%[176 µM]	/	/	/
CC(C)CC(=O)N1CC[C@@H]2COCCN(C)[C@@H]2C1	/	/	72%	/	/	/
O=c1[nH]c2ccccc2n1C1CCN(C(c2nnnn2-c2ccc3c(c2)OCCO3)C2CC2)CC1 (stereo not drawn)	7.3µM*	?	?	-3	13µM*	?
O=C(NC[C@H]1C[C@@H]2CCN1C[C@@H]2CN1CCN(c2ccc(F)cc2)CC1)Nc1cccc(F)c1	/	/	-7%	/	/	/
COC(=O)[C@@]12CCCCN1[C@H](c1ccc(-c3ccc(Cl)c(Cl)c3)c(OC)c1)[C@H]1C(=O)N(C)C(=O)[C@H]12	16µM*	13%	-29%	2	18µM*	16%
c1cncc(CN2CCNCC2)c1	/	/	-24%	/	/	/
O=[S+]1([O-])NC2(CCN(Cc3ccccn3)C2)CNc2ccccc21 (stereo not drawn)	/	/	58%	/	/	/
COc1ccc(OC)c(CN2CCN(C(=O)Cc3ccccc3)CC2)c1	-3%	-1%	?	5	-21%	-13%
COC(=O)c1ccc(N2C(=O)CC(N3CCC(n4c(=O)[nH]c5ccccc54)CC3)C2=O)cc1 (stereo not drawn)	-25%	-1%	0%	-2	?	-2%
CC(=O)N1CCCSC1=Nc1ccccc1	-10%	13%	10%	28	20%	11%
CCOC(=O)C1=C(CN2CCN(c3ccc(C)cc3C)CC2)NC(=O)NC1c1ccc(OC)cc1 (stereo not drawn)	?	/	45µM*	/	?	/
O=C(c1ccccc1)N1C[C@@H]2C[C@H](C1)c1ccc(C3CCCCC3)c(=O)n1C2	/	/	-20%[176 µM]	/	/	/
Cc1cc(C=C2C(=O)N(C)C(=S)N(C)C2=O)c(C)n1-c1cccnc1	?	16%	?	-68*	?	6%
Cc1nc(-c2cccs2)cc([C@H]2CN3CC[C@H]2C[C@@H]3COC(=O)Nc2ccc(C(C)C)cc2)n1	/	/	45µM*	/	/	/
Cc1ccc(N2CCN(C(=O)C3CCC(CNS(=O)(=O)c4ccc(Br)s4)CC3)CC2C)cc1 (stereo not drawn)	4.6µM*	/	?	/	7.3µM*	/
Nc1nc(F)nc2c1ncn2[C@@H]1O[C@H](CO)[C@@H](O)[C@H]1O	0.16µM*	0.23µM*	-5%	-74*	0.058µM*	0.65µM*
O=C(c1ccc(Cl)cc1)C1CCCN(Cc2ccc3ncccc3c2)C1 (stereo not drawn)	16µM*	-28%	13%	-11	15µM*	-23%
Cc1sc2c(c1C)C(c1ccc(F)cc1)=NCC(=O)N2CC(=O)Nc1ccccc1	/	/	-6%	/	/	/
Cc1cc(C=C2C(=O)NC(=O)NC2=O)c(C)n1-c1ccc2c(c1)OCO2	-3%	-18%	?	0	-18%	-7%
CCCCc1c(C)nc(N2CCN(C)CC2)[nH]c1=O	/	/	28%	/	/	/
CP(=O)(O)C1=CCNCC1	-1%	/	5%	/	-7%	/
CC(=O)C1C(N2CC2)CC2C3CCC4=CC(=O)CCC4(C)C3CCC21C (stereo not drawn)	12µM*	-14%	-1%	-61*	7.3µM*	-1%
SMILES	DT40 TDP1 no CPT	HT1080 IDH1KD tx	12-LOX inh	IL1B secr inh	TDP1 cell CPT	HT1080-NT tox
Cn1cccc1/C=C1/C(=O)NC(=S)N(Cc2ccc(F)cc2)C1=O	2.6µM*	-7%	10µM*	?	3.7µM*	-26%
Cn1c(SCC(=O)Nc2ccccc2F)nc2c([nH]c3ccccc32)c1=O	18µM*	/	0%	/	15µM*	/
Cc1ccc(CN(C)C(=O)c2cccc(S(=O)(=O)N3CCN(c4ccccc4)CC3)c2)cc1	15µM*	-26%	1%	?	?	-6%
COCCNC(=O)c1c(N)n(Cc2ccco2)c2nc3ccccc3nc12	?	?	-27%	-6	?	-28%
Cc1ccc2nc(-c3ccc(CN4CCC(n5c(=O)[nH]c6cc(Cl)ccc65)CC4)cc3)c(-c3ccccc3)nc2c1	/	/	-24%	/	/	/
COC(=O)[C@@]12CCCCN1[C@H](c1ccc(-c3ccc(Cl)c(Cl)c3)c(OC)c1)[C@@H]1C(=O)N(C)C(=O)[C@@H]12	10µM*	7%	15%	-52*	12µM*	-2%
Cc1ncc2c(n1)C[C@@H]1CC[C@H]2N1C(=O)NCc1ccccc1	/	/	33%	/	/	/
CCC(C)n1c(O)c(/C=N/N2CCOCC2)c(=O)[nH]c1=S (stereo not drawn)	-91%	-1%	-8%	3	23µM*	-21%
N#Cc1cccc(-c2ccc3n(c2=O)C[C@H]2C[C@@H]3CN(C(=O)c3ccc(F)cc3)C2)c1	/	/	1%[176 µM]	/	/	/
O=C(c1cccc(Cl)c1)C1CCCN(Cc2cccc3cnccc23)C1 (stereo not drawn)	21µM*	?	2%	-16	?	9.2µM*
CC[C@H]1CN2CC[C@H]1C[C@@H]2CNC(=O)N1CCOCC1	/	/	104%[176 µM]	/	/	/
CN(C)C1(c2nnnn2CCOC(=O)Nc2ccc(Cl)cc2)CCCCC1	18µM*	-24%	397%	-29	?	-11%
COc1ccc(Cc2cn(C)c(N)n2)cc1	/	/	45%	/	/	/
COc1ccc(NC(=O)c2cn(C)c3ccccc23)c(OC)c1	/	/	16%	/	/	/
COc1ccc(O)c2c(=O)c3c(OC)cc4c(c3oc12)C1C=COC1O4 (stereo not drawn)	0.92µM*	3%	28%	21	1.3µM*	?
CC1=C2CCC3C(CCC4=CC(=O)CCC43C)C2CC1 (stereo not drawn)	29µM*	-1%	-19%	-16	?	-10%
COCC1CN(C)CC12CCN(Cc1ccncc1)CC2 (stereo not drawn)	/	/	36%	/	/	/
O=C(c1cccc(Cl)c1)C1CCCN(Cc2ccon2)C1 (stereo not drawn)	?	-4%	-5%	8	?	2%
COc1ccc(C)cc1NC(=O)c1cn(C)c2ccccc12	/	/	-3%	/	/	/
O=C1NCN(c2ccccc2)C12CCN(C(c1cccs1)c1nnnn1-c1ccc3c(c1)OCCO3)CC2 (stereo not drawn)	16µM*	?	?	-3	18µM*	?
COc1ncc(-c2cc3c(cc2OC)C2(CCN(C(C)=O)CC2)C(=O)N3)cn1	/	/	-7%[176 µM]	/	/	/
